# Measurements taken from ChEMBL document CHEMBL2218924, “A broad activity screen in support of a chemogenomic map for kinase signalling research and drug discovery” (Biochem J, 2013).
# Legend:
# [1] = molecular target: T1, Serine/threonine-protein kinase TBK1 (Homo sapiens) (UniProt Q9UHD2); conditions: at 10 µM
# T1 sequence (whole entry): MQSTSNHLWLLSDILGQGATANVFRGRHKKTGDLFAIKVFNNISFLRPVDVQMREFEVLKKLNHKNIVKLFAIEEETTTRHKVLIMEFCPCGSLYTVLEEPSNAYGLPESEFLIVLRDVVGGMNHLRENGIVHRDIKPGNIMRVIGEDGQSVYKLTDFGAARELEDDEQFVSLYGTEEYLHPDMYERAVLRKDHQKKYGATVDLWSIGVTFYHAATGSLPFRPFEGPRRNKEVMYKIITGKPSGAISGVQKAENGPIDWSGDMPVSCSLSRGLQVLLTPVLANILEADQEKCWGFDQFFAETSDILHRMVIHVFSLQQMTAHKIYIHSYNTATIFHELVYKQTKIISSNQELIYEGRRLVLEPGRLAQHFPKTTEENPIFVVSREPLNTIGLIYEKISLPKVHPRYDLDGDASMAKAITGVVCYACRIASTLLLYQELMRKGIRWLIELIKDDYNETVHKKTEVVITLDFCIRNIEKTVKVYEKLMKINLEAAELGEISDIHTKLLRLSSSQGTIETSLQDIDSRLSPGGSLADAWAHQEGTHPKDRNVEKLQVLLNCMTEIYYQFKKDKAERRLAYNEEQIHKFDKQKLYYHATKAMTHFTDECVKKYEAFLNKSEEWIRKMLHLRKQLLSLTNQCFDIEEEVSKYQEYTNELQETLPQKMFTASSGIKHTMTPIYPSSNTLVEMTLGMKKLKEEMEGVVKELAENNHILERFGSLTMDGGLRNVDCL
# [2] = molecular target: T2, TGF-beta receptor type-1 (Homo sapiens) (UniProt P36897); conditions: at 1 µM
# T2 sequence (whole entry): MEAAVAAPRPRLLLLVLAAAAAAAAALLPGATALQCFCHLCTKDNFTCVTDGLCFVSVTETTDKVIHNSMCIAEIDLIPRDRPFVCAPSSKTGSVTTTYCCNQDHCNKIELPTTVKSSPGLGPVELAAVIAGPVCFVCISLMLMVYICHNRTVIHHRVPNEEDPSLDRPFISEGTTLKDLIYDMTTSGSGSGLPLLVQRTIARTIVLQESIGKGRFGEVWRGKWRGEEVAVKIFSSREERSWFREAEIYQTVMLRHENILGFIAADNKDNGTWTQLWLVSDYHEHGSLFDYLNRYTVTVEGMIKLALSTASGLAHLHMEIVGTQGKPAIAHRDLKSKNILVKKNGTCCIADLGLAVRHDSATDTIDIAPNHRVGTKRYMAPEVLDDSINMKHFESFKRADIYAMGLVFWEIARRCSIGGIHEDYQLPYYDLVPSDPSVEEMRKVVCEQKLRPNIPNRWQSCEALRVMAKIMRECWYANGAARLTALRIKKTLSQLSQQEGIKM
# [3] = molecular target: T2, TGF-beta receptor type-1 (Homo sapiens); conditions: at 10 µM
# [4] = molecular target: Insulin-like growth factor 1 receptor (Homo sapiens) (UniProt P08069); conditions: at 1 µM
# Chain of Insulin-like growth factor 1 receptor (Homo sapiens) (P08069 31-736 limits assumed): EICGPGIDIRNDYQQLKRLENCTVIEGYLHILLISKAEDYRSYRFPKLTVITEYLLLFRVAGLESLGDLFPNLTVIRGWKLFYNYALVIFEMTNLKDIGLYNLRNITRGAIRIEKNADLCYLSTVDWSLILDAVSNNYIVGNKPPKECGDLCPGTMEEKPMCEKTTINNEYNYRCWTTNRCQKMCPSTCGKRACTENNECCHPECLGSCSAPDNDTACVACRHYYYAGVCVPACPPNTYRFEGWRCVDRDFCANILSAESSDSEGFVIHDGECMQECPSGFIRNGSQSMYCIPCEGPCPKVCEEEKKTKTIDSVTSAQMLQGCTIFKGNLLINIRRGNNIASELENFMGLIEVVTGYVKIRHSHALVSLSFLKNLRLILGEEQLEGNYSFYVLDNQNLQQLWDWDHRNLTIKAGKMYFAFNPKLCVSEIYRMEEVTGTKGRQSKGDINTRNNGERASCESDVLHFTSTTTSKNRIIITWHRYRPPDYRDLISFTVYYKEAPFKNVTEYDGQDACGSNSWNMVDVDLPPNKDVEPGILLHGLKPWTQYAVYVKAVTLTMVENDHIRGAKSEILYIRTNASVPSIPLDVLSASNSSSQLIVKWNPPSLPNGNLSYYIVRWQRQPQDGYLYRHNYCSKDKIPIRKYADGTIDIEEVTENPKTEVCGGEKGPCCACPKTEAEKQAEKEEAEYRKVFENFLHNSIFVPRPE
# Chain of Insulin-like growth factor 1 receptor (Homo sapiens) (P08069 741-1367 limits assumed): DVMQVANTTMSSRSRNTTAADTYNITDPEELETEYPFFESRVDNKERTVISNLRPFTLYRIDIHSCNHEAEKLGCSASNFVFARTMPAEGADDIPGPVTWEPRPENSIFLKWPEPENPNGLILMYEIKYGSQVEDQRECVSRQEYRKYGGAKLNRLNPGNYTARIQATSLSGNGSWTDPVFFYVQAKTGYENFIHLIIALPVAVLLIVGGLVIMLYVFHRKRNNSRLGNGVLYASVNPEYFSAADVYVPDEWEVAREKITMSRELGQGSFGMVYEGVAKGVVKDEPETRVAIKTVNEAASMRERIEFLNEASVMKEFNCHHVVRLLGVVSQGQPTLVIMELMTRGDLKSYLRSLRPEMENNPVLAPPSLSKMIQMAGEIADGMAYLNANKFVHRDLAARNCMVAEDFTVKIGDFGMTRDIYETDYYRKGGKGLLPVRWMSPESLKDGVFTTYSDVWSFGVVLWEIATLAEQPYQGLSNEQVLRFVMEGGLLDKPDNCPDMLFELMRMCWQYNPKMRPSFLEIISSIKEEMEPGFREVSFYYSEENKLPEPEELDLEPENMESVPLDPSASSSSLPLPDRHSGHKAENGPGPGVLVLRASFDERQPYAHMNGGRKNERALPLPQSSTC
# [5] = molecular target: Insulin-like growth factor 1 receptor (Homo sapiens) (UniProt P08069); conditions: at 10 µM
# [6] = molecular target: T3, Inhibitor of nuclear factor kappa-B kinase subunit alpha (Homo sapiens) (UniProt O15111); conditions: at 1 µM
# T3 sequence (whole entry): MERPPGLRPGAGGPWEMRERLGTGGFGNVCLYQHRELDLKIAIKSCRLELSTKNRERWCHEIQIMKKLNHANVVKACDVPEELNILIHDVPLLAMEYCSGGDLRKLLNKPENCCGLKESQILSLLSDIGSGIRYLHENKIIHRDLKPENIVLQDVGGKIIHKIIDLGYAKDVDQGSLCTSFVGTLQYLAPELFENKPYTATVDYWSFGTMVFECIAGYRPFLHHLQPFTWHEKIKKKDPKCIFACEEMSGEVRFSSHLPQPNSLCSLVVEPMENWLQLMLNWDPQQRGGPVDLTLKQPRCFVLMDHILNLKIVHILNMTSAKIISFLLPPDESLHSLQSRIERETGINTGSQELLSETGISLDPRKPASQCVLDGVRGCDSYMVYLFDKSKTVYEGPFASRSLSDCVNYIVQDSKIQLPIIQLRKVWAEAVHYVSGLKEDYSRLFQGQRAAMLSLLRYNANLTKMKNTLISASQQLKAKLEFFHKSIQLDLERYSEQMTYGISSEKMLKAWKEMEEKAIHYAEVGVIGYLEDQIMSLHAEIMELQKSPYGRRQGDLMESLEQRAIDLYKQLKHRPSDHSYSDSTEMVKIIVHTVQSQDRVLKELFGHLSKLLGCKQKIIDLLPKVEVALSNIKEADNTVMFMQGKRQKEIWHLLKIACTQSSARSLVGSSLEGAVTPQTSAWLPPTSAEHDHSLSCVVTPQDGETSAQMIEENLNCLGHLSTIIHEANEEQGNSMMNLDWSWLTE
# [7] = molecular target: T3, Inhibitor of nuclear factor kappa-B kinase subunit alpha (Homo sapiens); conditions: at 10 µM
# [8] = molecular target: T4, Inhibitor of nuclear factor kappa-B kinase subunit beta (Homo sapiens) (UniProt O14920); conditions: at 1 µM
# T4 sequence (whole entry): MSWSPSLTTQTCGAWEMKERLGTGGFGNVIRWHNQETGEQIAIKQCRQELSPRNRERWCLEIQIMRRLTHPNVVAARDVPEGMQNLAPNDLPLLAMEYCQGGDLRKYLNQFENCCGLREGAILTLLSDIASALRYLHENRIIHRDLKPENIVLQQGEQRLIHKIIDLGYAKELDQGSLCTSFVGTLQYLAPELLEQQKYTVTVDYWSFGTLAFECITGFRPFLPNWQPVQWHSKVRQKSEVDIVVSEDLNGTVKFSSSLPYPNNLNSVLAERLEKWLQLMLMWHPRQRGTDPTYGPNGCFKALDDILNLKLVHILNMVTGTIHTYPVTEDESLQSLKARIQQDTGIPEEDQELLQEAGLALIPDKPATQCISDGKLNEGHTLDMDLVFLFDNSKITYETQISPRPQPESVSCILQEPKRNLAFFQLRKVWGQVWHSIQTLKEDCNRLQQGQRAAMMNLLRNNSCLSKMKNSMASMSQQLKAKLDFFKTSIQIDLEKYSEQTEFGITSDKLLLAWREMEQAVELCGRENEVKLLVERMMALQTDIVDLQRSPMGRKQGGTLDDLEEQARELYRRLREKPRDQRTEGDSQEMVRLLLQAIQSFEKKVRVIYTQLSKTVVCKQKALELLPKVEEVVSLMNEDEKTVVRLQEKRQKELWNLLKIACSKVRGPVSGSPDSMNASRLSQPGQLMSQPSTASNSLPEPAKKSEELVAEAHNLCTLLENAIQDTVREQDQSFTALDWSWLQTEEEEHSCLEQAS
# [9] = molecular target: T4, Inhibitor of nuclear factor kappa-B kinase subunit beta (Homo sapiens); conditions: at 10 µM
# [10] = molecular target: Insulin receptor (Homo sapiens) (UniProt P06213); conditions: at 1 µM
# Chain of Insulin receptor (Homo sapiens) (P06213 28-758 limits assumed): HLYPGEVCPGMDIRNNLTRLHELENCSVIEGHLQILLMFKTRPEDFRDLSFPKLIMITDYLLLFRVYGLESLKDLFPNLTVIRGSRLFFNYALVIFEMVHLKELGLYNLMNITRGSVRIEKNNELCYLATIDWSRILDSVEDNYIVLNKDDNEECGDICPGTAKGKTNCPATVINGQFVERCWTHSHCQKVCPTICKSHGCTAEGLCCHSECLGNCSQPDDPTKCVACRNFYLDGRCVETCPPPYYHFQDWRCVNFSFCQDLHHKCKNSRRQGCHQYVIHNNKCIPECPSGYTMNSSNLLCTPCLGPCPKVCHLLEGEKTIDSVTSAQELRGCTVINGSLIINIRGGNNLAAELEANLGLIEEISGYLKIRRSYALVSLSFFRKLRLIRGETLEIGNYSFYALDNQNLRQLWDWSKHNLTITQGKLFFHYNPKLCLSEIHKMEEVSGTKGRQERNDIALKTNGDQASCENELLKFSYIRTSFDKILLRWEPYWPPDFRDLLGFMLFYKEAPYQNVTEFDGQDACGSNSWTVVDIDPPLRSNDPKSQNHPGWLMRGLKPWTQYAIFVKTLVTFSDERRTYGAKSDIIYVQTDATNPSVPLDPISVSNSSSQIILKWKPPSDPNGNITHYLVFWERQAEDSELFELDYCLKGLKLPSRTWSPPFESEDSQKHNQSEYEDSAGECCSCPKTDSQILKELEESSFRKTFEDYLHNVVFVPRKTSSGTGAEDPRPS
# Chain of Insulin receptor (Homo sapiens) (P06213 763-1382 limits assumed): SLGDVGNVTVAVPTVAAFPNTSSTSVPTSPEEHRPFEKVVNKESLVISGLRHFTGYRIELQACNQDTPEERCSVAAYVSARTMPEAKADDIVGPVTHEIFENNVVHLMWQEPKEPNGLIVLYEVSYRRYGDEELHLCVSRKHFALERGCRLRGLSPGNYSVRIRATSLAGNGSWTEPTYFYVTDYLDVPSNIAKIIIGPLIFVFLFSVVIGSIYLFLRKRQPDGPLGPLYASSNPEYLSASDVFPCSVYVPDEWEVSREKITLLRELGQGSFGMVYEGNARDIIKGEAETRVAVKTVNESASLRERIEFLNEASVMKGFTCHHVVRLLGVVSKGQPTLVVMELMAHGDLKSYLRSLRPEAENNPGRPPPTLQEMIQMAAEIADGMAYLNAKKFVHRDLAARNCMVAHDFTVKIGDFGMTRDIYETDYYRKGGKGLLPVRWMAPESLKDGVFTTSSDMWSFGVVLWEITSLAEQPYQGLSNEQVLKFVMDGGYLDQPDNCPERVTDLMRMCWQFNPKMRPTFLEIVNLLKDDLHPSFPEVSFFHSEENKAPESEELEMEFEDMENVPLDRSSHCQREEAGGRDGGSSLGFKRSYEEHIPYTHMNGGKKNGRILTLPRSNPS
Structure (SMILES),residual activity [1] [%],residual activity [2] [%],residual activity [3] [%],residual activity [4] [%],residual activity [5] [%],residual activity [6] [%],residual activity [7] [%],residual activity [8] [%],residual activity [9] [%],residual activity [10] [%]
Oc1c2ccccc2c2c3c(cccc13)N=N2,11,88,74,92,49,57,21,78,43,81
NC(=O)c1ccc2[nH]c(-c3ccc(Oc4ccc(Cl)cc4)cc3)nc2c1,60,84,85,89,85,123,137,108,106,102
Nc1nc(Nc2ccc(S(N)(=O)=O)cc2)nn1C(=S)Nc1c(F)cccc1F,-2,13,2,74,83,10,1,33,6,–
Ic1cccc(CSc2nnc(-c3ccncc3)o2)c1,6,82,79,79,95,80,72,87,79,93
Nc1n[nH]c2nnc(-c3c(-c4ccccc4)nn4ccccc34)cc12,67,88,83,82,76,115,107,102,102,70
Cn1nc2c3c(cccc31)C(=O)c1ccccc1-2,55,85,76,89,99,110,82,100,87,94
COc1cccc(-c2cc(=O)c3ccccc3o2)c1N,95,104,93,93,97,105,97,125,109,109
CC(C)n1cnc2/c(=N/c3cccc(Cl)c3)nc(NCCO)[nH]c21,33,79,85,72,31,114,98,102,85,83
COc1cc2ncnc(Nc3ccc(O)c(Br)c3)c2cc1OC,15,79,71,87,81,97,72,97,82,114
Cc1cc2ncc(-c3ccccc3)nc2cc1C,73,100,91,99,101,105,109,101,99,–
O=C1NC(=O)/C(=C/c2ccc3c(c2)OC(F)(F)O3)S1,67,95,89,113,102,112,107,111,92,111
CCC(=O)Nc1ccc2ncnc(Nc3cccc(Br)c3)c2c1,68,75,94,97,102,121,125,112,97,110
O=C(Nc1cccc(Nc2nccc(Nc3cccc(C(F)(F)F)c3)n2)c1)C1CC1,32,105,72,90,96,113,88,74,52,22
Nc1ccc2ncnc(NCCc3ccc(Oc4ccccc4)cc3)c2c1,62,117,112,116,119,107,101,115,110,139
CCN(CC)CCCCN1c2ccccc2Oc2ccc(Cl)cc21,82,84,105,107,104,97,102,112,105,114
CC(=O)O/N=C1\C(=C2\C(=O)Nc3cc(Br)ccc32)Nc2ccccc21,14,91,74,102,100,111,108,101,93,118

Structure (SMILES),residual activity [1] [%],residual activity [2] [%],residual activity [3] [%],residual activity [4] [%],residual activity [5] [%],residual activity [6] [%],residual activity [7] [%],residual activity [8] [%],residual activity [9] [%],residual activity [10] [%]
CO[C@H]1[C@@H](OC)C[C@H](C)[C@@H](OC)C2=CC(=O)C=C(NC(=O)/C(C)=C/C=C/[C@H](OC)[C@@H](OC(N)=O)/C(C)=C/[C@@H]1C)C2=O,69,99,89,106,96,85,113,111,107,109
CN(C)c1ccc(/C=C2\C(=O)Nc3ccccc32)cc1,45,93,98,105,103,102,120,112,93,99
COc1ccc(OC)c2c(=S)c3ccccc3[nH]c12,67,101,81,98,101,99,102,95,95,99
O=C1Nc2ccccc2/C1=C1/Nc2ccccc2/C1=N\OCCC(O)CO (stereo not drawn),1,77,64,10,10,82,46,104,66,17
O=C1c2ccccc2-[n+]2ccc3c([nH]c4ccccc43)c21,53,81,78,86,92,108,108,113,97,84
Cn1cnc2cc3c(Nc4cccc(Br)c4)ncnc3cc21,63,86,85,109,90,92,104,95,94,102
O=C1NC(=O)c2c1c1c3ccccc3[nH]c1c1[nH]c3cc(Br)ccc3c21,54,100,98,96,99,89,71,77,100,99
c1ccc2c(-c3ccncc3)c[nH]c2c1,51,87,88,88,79,97,69,105,73,110
C[C@@H](N)[C@H]1CC[C@H](C(=O)Nc2ccncc2)CC1,99,113,105,115,105,136,64,87,77,100
Cc1cc(Nc2nc(-c3ccccc3)nc3ccccc23)n[nH]1,0,96,78,20,1,102,72,78,51,16
O=C1NC(=O)c2cc(Nc3ccc(F)cc3)c(Nc3ccc(F)cc3)cc21,54,78,76,90,77,111,113,108,95,115
Cc1nc(-c2ccccc2)c(-c2ccncc2)o1,88,116,100,107,116,109,101,109,82,117
CNc1cc2c(Nc3cccc(Br)c3)ncnc2cn1,64,87,94,96,94,108,101,92,76,91
COc1cc2ncnc(Nc3ccc(Oc4ccccc4)cc3)c2cc1OC,57,99,98,110,89,117,101,103,122,110
O=[N+]([O-])c1ccc(-c2nc(-c3ccc(F)cc3)c(-c3ccncc3)[nH]2)cc1,76,61,59,97,105,119,99,129,111,107
Cn1cc(/C=C2\C(=O)Nc3ccc(S(N)(=O)=O)cc32)c2ccccc21,10,100,96,81,86,100,92,87,78,91
